These molecules were tested against Protein kinase C beta type (Homo sapiens) (UniProt P05771). Conditions: at 0.1 µM.
Protein kinase C beta type (Homo sapiens), sequence (P05771 2-671 limits assumed): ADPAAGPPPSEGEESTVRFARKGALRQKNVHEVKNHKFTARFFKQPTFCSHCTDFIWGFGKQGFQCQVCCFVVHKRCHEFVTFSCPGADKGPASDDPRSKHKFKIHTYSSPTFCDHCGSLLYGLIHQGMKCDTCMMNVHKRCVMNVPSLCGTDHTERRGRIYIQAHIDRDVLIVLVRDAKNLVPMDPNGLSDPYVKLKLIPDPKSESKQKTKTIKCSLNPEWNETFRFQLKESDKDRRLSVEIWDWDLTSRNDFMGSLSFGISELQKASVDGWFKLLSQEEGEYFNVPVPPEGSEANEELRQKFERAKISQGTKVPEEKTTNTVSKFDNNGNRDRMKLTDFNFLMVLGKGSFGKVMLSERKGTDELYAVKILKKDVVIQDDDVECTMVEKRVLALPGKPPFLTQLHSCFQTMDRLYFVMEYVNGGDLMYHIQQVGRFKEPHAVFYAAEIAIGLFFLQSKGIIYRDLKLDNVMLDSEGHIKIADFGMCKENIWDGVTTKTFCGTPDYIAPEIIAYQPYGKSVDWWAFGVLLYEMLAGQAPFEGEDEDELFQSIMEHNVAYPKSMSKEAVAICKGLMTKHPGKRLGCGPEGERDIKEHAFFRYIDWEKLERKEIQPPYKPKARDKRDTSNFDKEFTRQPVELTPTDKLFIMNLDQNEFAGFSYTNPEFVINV
For `O=C(Nc1ccc(Oc2ccc3[nH]c(NC(=O)c4ccco4)nc3c2)cc1)Nc1cc(C(F)(F)F)ccc1F`, the inhibition was -0.09%.
`Cc1ccc(Nc2ccnc(Nc3cccc(C(N)=O)c3)n2)cc1O` showed an inhibition of 0.32%.
With `CCCN1CCCC(c2ccc(Nc3nc(Nc4cc(F)ccc4C(N)=O)c4cc[nH]c4n3)c(OC)c2)C1` (centres undefined) the inhibition was -0.31%.
In the case of `CC(C)c1ccc2c(c1)NC(=O)/C2=N/Nc1ccc(S(N)(=O)=O)cc1`, the inhibition is reported as -0.04%.
Work on `NS(=O)(=O)c1ccc(-c2cc3ccncc3cc2OCc2ccccc2)cc1` yielded an inhibition of 0.43%.
In the case of `CN1CCN(C(=O)c2ccc(NC(=O)Nc3ccc(N(C)c4ccnc(Nc5ccc(CS(C)(=O)=O)cc5)n4)cc3)cc2)CC1`, the inhibition is reported as 0.01%.
`CN(c1ccc(NC(=O)Nc2ccc(OC(F)(F)F)cc2)cc1)c1ccnc(Nc2cccc(S(N)(=O)=O)c2)n1` was tested, and the inhibition was 0.45%.
Work on `CS(=O)(=O)CCNCc1nc(-c2ccc3ncnc(Nc4ccc(OCc5cccc(C(F)(F)F)c5)cc4)c3c2)cs1` yielded an inhibition of 0.26%.
Work on `Nc1nccc(C#Cc2cncnc2Nc2ccc(OCc3cccc(F)c3)c(Cl)c2)n1` yielded an inhibition of 2.69%.
`COc1ccc(-c2nn3ncccc3c2-c2ccnc(Nc3cccc(C(F)(F)F)c3)n2)cc1` gave an inhibition of 1.46%.
`Cc1cc(Cl)cc2c1NC(=O)C2=NNc1ccc(S(N)(=O)=O)cc1` gave an inhibition of 0.78%.
In the case of `Cc1ccc(O)cc1Nc1ccnc2ccc(S(C)(=O)=O)cc12`, the inhibition is reported as 1.93%.
`CCn1c(-c2nonc2N)nc2ccc(F)cc21` was tested, and the inhibition was 2.61%.
Work on `COc1cc2ncnc(Nc3ccc4c(cnn4Cc4ccccc4)c3)c2cc1OC` yielded an inhibition of 0.81%.
In the case of `Cc1nc(-c2ccccc2)n2nc(NCCCN3CCOCC3)ncc12`, the inhibition is reported as -0.19%.
Molecule `OCc1ccc(-c2nc(-c3ccccn3)c(-c3ccc4c(c3)OCO4)[nH]2)cc1` has an inhibition of 0.21%.
`[O-][S+]1CCN(Cc2ccc(-c3ccc4ncnc(Nc5ccc(OCc6ccccc6)c(Cl)c5)c4c3)o2)CC1` showed an inhibition of 0.56%.
Work on `Cc1ccc2c(-c3ccnc(Nc4cccc(C(F)(F)F)c4)n3)c(-c3ccccc3)nn2n1` yielded an inhibition of 0.54%.
With `CCOc1nccc2c1nc(-c1nonc1N)n2CC` the inhibition was 11.6%.
With `NS(=O)(=O)c1ccc(N/N=C2\C(=O)Nc3ccc(Cl)cc32)cc1` the inhibition was 1.35%.
`COc1cccc(-n2ncc3c(N/N=C/c4ccc(S(C)(=O)=O)cc4)ncnc32)c1` showed an inhibition of 2.22%.
In the case of `CCS(=O)(=O)c1ccc(OC)c(Nc2nccc(N(C)c3ccc4c(C)n[nH]c4c3)n2)c1`, the inhibition is reported as 0.4%.
`Cc1ccc2c(c1)/C(=N/Nc1ccc(S(N)(=O)=O)cc1)C(=O)N2` was tested, and the inhibition was -0.92%.
In the case of `Cc1cc(O)cc(C)c1/C=C/c1cncc(C(=O)N(C)C)c1`, the inhibition is reported as 0.67%.
For `O=C1Nc2ccccc2/C1=C/Nc1ccc2[nH]c(=O)[nH]c2c1`, the inhibition was 0.19%.
Molecule `COC(=O)c1ccc2c(c1)C(=Cc1cc(Br)c(O)c(Br)c1)C(=O)N2` has an inhibition of -0.23%.
With `NS(=O)(=O)c1cccc(-c2cc3ccncc3cc2OCc2ccccc2)c1` the inhibition was -0.33%.
`C[C@@H](Oc1cc(-n2cnc3ccc(OC[C@@H](O)CO)cc32)sc1C(N)=O)c1ccccc1Cl` was tested, and the inhibition was -0.38%.
Work on `NC(=O)c1cccc(Nc2nccc(Nc3cccc(F)c3)n2)c1` yielded an inhibition of -2.22%.
Molecule `Cc1ccc(NC(=O)CC2CC2)cc1-c1ccc(C(=O)NCC2CC2)cc1` has an inhibition of -0.34%.
In the case of `Cc1ccc(C(=O)NC2CC2)cc1-c1ccc2[nH]ncc2c1`, the inhibition is reported as -0.41%.
`Nc1nccc(-c2c(-c3ccc(F)cc3)ncn2CCCN2CCOCC2)n1` gave an inhibition of 1.5%.
In the case of `N#Cc1c(NC(=O)c2ccccc2F)sc2c1CCCC2`, the inhibition is reported as 0.38%.
Work on `CN(C)CCCn1c(-c2nonc2N)nc2cnccc21` yielded an inhibition of 1.86%.

Reference: ChEMBL document CHEMBL1961873, “Compounds: GSK PKIS; Assays: Nanosyn kinase panel” (2012)
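Also: PKC-beta1 splice variant of the enzyme, figure reported as mean inhibition, measured within the GSK PKIS kinase profiling panel.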
